Data published in PubChem BioAssay (NCI).
Compounds without any hit were thinned out: in the full panel of roughly 79,000, 15% have a hit. Active and inactive are the calls of the source. Cut-off read from the data, not from the text of the source: active = growth inhibition above about 70%; inactive = the rest.

Key:
[1] = NCI Yeast Anticancer Drug Screen. Data for the mec2-1 strain (AID 157); conditions: S. cerevisiae mec2-1 strain, active compounds read high
In short: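 Readout is yeast growth inhibition, normalised to vehicle-treated controls, in the mec2-1 strain exposed to compound.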

[2] = NCI Yeast Anticancer Drug Screen. Data for the rad14 strain (AID 159);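 note: 0% = growth of vehicle-treated control cultures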; conditions: S. cerevisiae rad14 strain growth inhibition, active compounds read high
In short: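 Here, inhibition of yeast growth was measured after compound exposure, using a strain with a genetic defect in DNA damage repair and vehicle-treated cultures as the reference.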

[3] = NCI Yeast Anticancer Drug Screen. Data for the sgs1 mgt1 strain (AID 161);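 note: 0% = growth of cultures given vehicle only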; conditions: S. cerevisiae sgs1 mgt1 strain, active compounds read high
In short: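 Percent growth inhibition was derived by comparing compound-exposed mutant yeast with vehicle-exposed cultures. The strain carries alterations in DNA damage repair.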

[4] = NCI Yeast Anticancer Drug Screen. Data for the CLN2oe strain (AID 163);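 note: 0% = growth of vehicle-only control cultures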; conditions: S. cerevisiae CLN2oe strain, active compounds read high
In short: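 Values reflect how much compound exposure reduced yeast growth, referenced to vehicle-exposed cells. Assay organism is a strain with a defined genetic change affecting cell-cycle control.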

[5] = NCI Yeast Anticancer Drug Screen. Data for the cln2 rad14 strain (AID 165);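 note: 0% = growth equal to vehicle treated cultures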; conditions: S. cerevisiae cln2 rad14 strain, active compounds read high
In short: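 Relative to vehicle controls, growth inhibition of compound-treated cln2 rad14 yeast was recorded.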

[6] = NCI Yeast Anticancer Drug Screen. Data for the bub3 strain (AID 167); conditions: S. cerevisiae bub3 mutant strain, active compounds read high
In short: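 Whole-cell yeast assay. The mutant strain was incubated with compounds, and growth inhibition was determined by comparison with vehicle-treated cells.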

[7] = NCI Yeast Anticancer Drug Screen. Data for the wt2 strain (AID 169);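 note: 0% = growth of vehicle-treated yeast cultures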; conditions: S. cerevisiae wt2 strain growth inhibition, active compounds read high
In short: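 Values express reduction in yeast growth under compound treatment, referenced to vehicle-treated cells.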

[8] = NCI Yeast Anticancer Drug Screen. Data for the mlh1 strain (AID 171);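 note: 0% = growth of vehicle-treated control cultures of the same strain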; conditions: S. cerevisiae mlh1 strain growth inhibition, active compounds read high
In short: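 Steps: expose the defined-mutant yeast strain to compound; expose a parallel culture to vehicle; measure growth; express compound effect as inhibition relative to the vehicle culture.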

[9] = NCI Yeast Anticancer Drug Screen. Data for the sgs1 strain (AID 173);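 note: 0% = growth of vehicle-only control cultures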; conditions: S. cerevisiae sgs1 mutant, active compounds read high
In short: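 Treat defined-mutant yeast with compound; measure growth; calculate inhibition relative to vehicle-treated cells.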

[10] = NCI Yeast Anticancer Drug Screen. Data for the mlh1 rad18 strain (AID 175); conditions: S. cerevisiae mlh1 rad18 strain growth inhibition, active compounds read high
In short: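 Test agents were incubated with a yeast strain of defined genotype (DNA damage repair defect). Inhibition of growth was derived by comparison with vehicle-exposed cultures.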

[11] = NCI Yeast Anticancer Drug Screen. Data for the rad18 strain (AID 177); conditions: S. cerevisiae rad18 mutant growth inhibition, active compounds read high
In short: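 A genetically defined yeast mutant impaired in DNA damage repair was treated with test compounds, then its growth was measured against cultures receiving vehicle alone.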

[12] = NCI Yeast Anticancer Drug Screen. Data for the rad52 strain (AID 147);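 note: 0% = growth of vehicle-treated control cultures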; conditions: S. cerevisiae rad52 mutant growth inhibition, active compounds read high
In short: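 Screen used a yeast mutant impaired in DNA repair. After compound exposure, growth was measured. Values reflect inhibition compared with vehicle-treated cells.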

[13] = NCI Yeast Anticancer Drug Screen. Data for the wt1 strain (AID 149);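 note: 0% = growth of vehicle-treated wt1 cultures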; conditions: S. cerevisiae wt1 strain (SPY 50644) growth inhibition, active compounds read high
In short: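 Measured: growth of wt1 yeast under compound versus vehicle treatment, reported as inhibition.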

[14] = NCI Yeast Anticancer Drug Screen. Data for the rad50EPP+ strain (AID 151);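 note: 0% = growth of vehicle-treated control cultures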; conditions: S. cerevisiae rad50 mutant strain, active compounds read high
In short: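 Exposing the rad50EPP+ strain to each compound, growth was compared with vehicle-only cultures to give inhibition.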

[15] = NCI Yeast Anticancer Drug Screen. Data for the mgt1 strain (AID 153); conditions: S. cerevisiae mgt1 mutant growth inhibition, active compounds read high
In short: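 Genetically defined yeast (mgt1) treated with compound; inhibition of growth expressed against vehicle-treated controls.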

[16] = NCI Yeast Anticancer Drug Screen. Data for the rad50 strain (AID 155);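 note: 0% = growth of vehicle-only cultures of the same strain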; conditions: S. cerevisiae rad50 strain growth inhibition, active compounds read high
In short: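 Growth of the mutant yeast was measured after compound exposure and referenced to vehicle-treated cultures.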

[17] = at 5.0 µM (retest, dose inferred, filed as 0.5)
[18] = at 50.0 µM (retest, dose inferred, filed as 5.0)

Measured: growth inhibition

CCOC(=O)C(Cc1c2ccccc2cc2ccccc12)(NC(C)=O)C(=O)OCC
active: [1]; at 50.0 µM 75.5% | [3]; at 50.0 µM 86% | [6]; at 50.0 µM 88.8% | [10]; at 50.0 µM 86.9%
inactive: [1]; [17] -6% | [1]; at 11.0 µM -1% | [1]; at 33.0 µM 1% | [1]; [18] 27% | [1]; at 100.0 µM -1% | [2]; at 1.2 µM -3% | [2]; at 3.7 µM -5% | [2]; at 11.0 µM -3% | [2]; at 33.0 µM -5% | [2]; at 100.0 µM -1% | [3]; [17] -7% | [3]; [18] 19% | [4]; at 1.2 µM -3% | [4]; at 3.7 µM -2% | [4]; at 11.0 µM -6% | [4]; at 33.0 µM 0% | [4]; at 100.0 µM -2% | [5]; [17] 5% | [5]; [18] 41% | [5]; at 50.0 µM 61.3% | [6]; at 1.2 µM -2% | [6]; at 3.7 µM 1% | [6]; [17] 8% | [6]; at 11.0 µM -1% | [6]; at 33.0 µM 0% | [6]; [18] 67% | [6]; at 100.0 µM 2% | [7]; at 1.2 µM -2% | [7]; at 3.7 µM -3% | [7]; at 11.0 µM -4% | [7]; at 33.0 µM -2% | [7]; at 100.0 µM -2% | [8]; at 1.2 µM 0% | [8]; at 3.7 µM 0% | [8]; at 11.0 µM -3% | [8]; at 33.0 µM -2% | [8]; at 100.0 µM 0% | [9]; at 1.2 µM -1% | [9]; at 3.7 µM 1% | [9]; at 11.0 µM -1% | [9]; at 33.0 µM 5% | [9]; at 100.0 µM 9% | [10]; [17] -11% | [10]; [18] 35% | [11]; at 1.2 µM -5% | [11]; at 3.7 µM -1% | [11]; at 11.0 µM -1% | [11]; at 33.0 µM 0% | [11]; at 100.0 µM 3%

CC(C)(N=Nc1ccc(Cl)cc1)[N+](=O)[O-]
inactive: [12]; at 1.2 µM 17% | [12]; at 3.7 µM 27% | [13]; at 1.2 µM 10% | [13]; at 3.7 µM 12% | [13]; at 11.0 µM 68% | [14]; at 1.2 µM 13% | [14]; at 3.7 µM 17% | [14]; at 11.0 µM 60% | [15]; at 1.2 µM 12% | [15]; at 3.7 µM 22% | [16]; at 1.2 µM 15% | [16]; at 3.7 µM 35% | [16]; [17] 47% | [1]; at 1.2 µM -1% | [1]; at 3.7 µM 9% | [1]; [17] 28% | [1]; at 11.0 µM 64% | [2]; at 1.2 µM 16% | [2]; at 3.7 µM 21% | [3]; [17] 35% | [4]; at 1.2 µM 14% | [4]; at 3.7 µM 19% | [5]; [17] -1% | [6]; at 1.2 µM 19% | [6]; at 3.7 µM 18% | [6]; [17] 27% | [7]; at 1.2 µM 12% | [7]; at 3.7 µM 15% | [8]; at 1.2 µM 3% | [8]; at 3.7 µM 11% | [9]; at 1.2 µM 11% | [9]; at 3.7 µM 19% | [10]; [17] 47% | [11]; at 1.2 µM 15% | [11]; at 3.7 µM 23%
active: [12]; at 11.0 µM 90% | [12]; at 33.0 µM 97% | [12]; at 100.0 µM 97% | [13]; at 33.0 µM 98% | [13]; at 100.0 µM 98% | [14]; at 33.0 µM 90% | [14]; at 100.0 µM 96% | [15]; at 11.0 µM 79% | [15]; at 33.0 µM 98% | [15]; at 100.0 µM 99% | [16]; at 11.0 µM 93% | [16]; at 33.0 µM 98% | [16]; [18] 98% | [16]; at 50.0 µM 99% | [16]; at 100.0 µM 98% | [1]; at 33.0 µM 98% | [1]; [18] 99% | [1]; at 50.0 µM 98.9% | [1]; at 100.0 µM 98% | [2]; at 11.0 µM 76% | [2]; at 33.0 µM 97% | [2]; at 100.0 µM 97% | [3]; [18] 98% | [3]; at 50.0 µM 98.7% | [4]; at 11.0 µM 83% | [4]; at 33.0 µM 97% | [4]; at 100.0 µM 98% | [5]; [18] 98% | [5]; at 50.0 µM 98.5% | [6]; at 11.0 µM 82% | [6]; at 33.0 µM 97% | [6]; [18] 99% | [6]; at 50.0 µM 99% | [6]; at 100.0 µM 98% | [7]; at 11.0 µM 88% | [7]; at 33.0 µM 98% | [7]; at 100.0 µM 98% | [8]; at 11.0 µM 77% | [8]; at 33.0 µM 98% | [8]; at 100.0 µM 99% | [9]; at 11.0 µM 95% | [9]; at 33.0 µM 98% | [9]; at 100.0 µM 98% | [10]; [18] 98% | [10]; at 50.0 µM 98.7% | [11]; at 11.0 µM 94% | [11]; at 33.0 µM 98% | [11]; at 100.0 µM 96%

O/N=c1/ccn(O)c2ccccc12
active: [12]; at 3.7 µM 91% | [12]; at 11.0 µM 95% | [12]; at 33.0 µM 96% | [12]; at 100.0 µM 95% | [14]; at 1.2 µM 87% | [14]; at 3.7 µM 96% | [14]; at 11.0 µM 97% | [14]; at 33.0 µM 97% | [14]; at 100.0 µM 97% | [15]; at 100.0 µM 84% | [16]; at 1.2 µM 74% | [16]; at 3.7 µM 96% | [16]; [17] 89% | [16]; at 11.0 µM 95% | [16]; at 33.0 µM 96% | [16]; [18] 95% | [16]; at 50.0 µM 96.3% | [16]; at 100.0 µM 96% | [1]; at 3.7 µM 97% | [1]; [17] 94% | [1]; at 11.0 µM 98% | [1]; at 33.0 µM 98% | [1]; [18] 98% | [1]; at 50.0 µM 97.5% | [1]; at 100.0 µM 98% | [2]; at 1.2 µM 96% | [2]; at 3.7 µM 99% | [2]; at 11.0 µM 99% | [2]; at 33.0 µM 99% | [2]; at 100.0 µM 99% | [3]; [17] 87% | [3]; [18] 95% | [3]; at 50.0 µM 97% | [5]; [17] 98% | [5]; [18] 99% | [5]; at 50.0 µM 98.8% | [6]; [18] 72% | [6]; at 50.0 µM 83.2% | [6]; at 100.0 µM 79% | [8]; at 100.0 µM 83% | [9]; at 1.2 µM 85% | [9]; at 3.7 µM 94% | [9]; at 11.0 µM 96% | [9]; at 33.0 µM 96% | [9]; at 100.0 µM 96% | [10]; [17] 82% | [10]; [18] 97% | [10]; at 50.0 µM 97.5% | [11]; at 1.2 µM 96% | [11]; at 3.7 µM 98% | [11]; at 11.0 µM 97% | [11]; at 33.0 µM 97% | [11]; at 100.0 µM 97%
inactive: [12]; at 1.2 µM 49% | [13]; at 1.2 µM 0% | [13]; at 3.7 µM 8% | [13]; at 11.0 µM 20% | [13]; at 33.0 µM 43% | [13]; at 100.0 µM 61% | [15]; at 1.2 µM -1% | [15]; at 3.7 µM 7% | [15]; at 11.0 µM 23% | [15]; at 33.0 µM 51% | [1]; at 1.2 µM 51% | [4]; at 1.2 µM -8% | [4]; at 3.7 µM -5% | [4]; at 11.0 µM 8% | [4]; at 33.0 µM 37% | [4]; at 100.0 µM 58% | [6]; at 1.2 µM -5% | [6]; at 3.7 µM 5% | [6]; [17] 11% | [6]; at 11.0 µM 24% | [6]; at 33.0 µM 54% | [7]; at 1.2 µM -1% | [7]; at 3.7 µM 14% | [7]; at 11.0 µM 20% | [7]; at 33.0 µM 39% | [7]; at 100.0 µM 58% | [8]; at 1.2 µM 2% | [8]; at 3.7 µM 15% | [8]; at 11.0 µM 30% | [8]; at 33.0 µM 53%
